# From PubChem BioAssay (NCATS)
# Results filed as inconclusive are left out. A call without a number means that no potency is given here. Calls of active or inactive are those of the source. Calls come from the whole dose curve; as a rule, active = well fitted activation curve with a large enough effect; inconclusive = small, poorly fitted or top-dose-only effect; inactive = flat fitted curve, though single readings scatter.
# Target: D(1A) dopamine receptor (Homo sapiens) (UniProt P21728)
# Experiment: HTS Assay for Allosteric Agonists of the Human D1 Dopamine Receptor: Primary Screen for Agonists (AID 488981)
# Conditions: Inducible HEK293 T-REx D1 cells, calcium-flux fluorescence, 180 s kinetic; series mostly up to 41.8 µM
# Text: Dopamine receptors (DARs) are involved in the etiology and/or therapy of a number of neuropsychiatric and endocrine disorders. For instance, all receptor-based antiparkinsonian drugs work via stimulating the […] DAR subtype whereas all FDA-approved antipsychotic agents are antagonists of this receptor. […] There are three different types of allosteric modulators that we are seeking, two of which will stimulate or augment receptor signaling, allosteric agonists and potentiators, while the third, allosteric antagonists, will attenuate receptor signaling. The present primary screening assay measures compound agonism by tracking calcium flux in a […], inducible Hek293 Trex D1 cell line.
# Freshly passaged cells are plated in 1536 well black, clear bottom plates at a density of 4000 cells/well in 3 ul of complete media containing 1x tetracycline inducer. After an overnight incubation at 30 C in 5% CO2, cells are loaded with 2 ul of the no wash Calcium Assay Kit (ABD Bioquest) and incubated at room temperature for 30 to 90 minutes. A 10 cycle (1 second/cycle) baseline measurement is taken and then the FDSS online 1536 pintool delivers 23 nl of compound library (as well as dopamine controls) to the plate. The plate is measured for kinetically at 1 cycle/sec for 180 seconds and is considered to be the agonist portion of the assay (eg, compounds which activate a positive calcium response during this portion are flagged as potential agonists). Following the 180 second read, 1 ul of an EC20 of dopamine is delivered by an onboard pipette head. Measurements are taken kinetically for an additional 180 seconds.
# Sequence of D(1A) dopamine receptor (Homo sapiens) (P21728 whole entry, looked up): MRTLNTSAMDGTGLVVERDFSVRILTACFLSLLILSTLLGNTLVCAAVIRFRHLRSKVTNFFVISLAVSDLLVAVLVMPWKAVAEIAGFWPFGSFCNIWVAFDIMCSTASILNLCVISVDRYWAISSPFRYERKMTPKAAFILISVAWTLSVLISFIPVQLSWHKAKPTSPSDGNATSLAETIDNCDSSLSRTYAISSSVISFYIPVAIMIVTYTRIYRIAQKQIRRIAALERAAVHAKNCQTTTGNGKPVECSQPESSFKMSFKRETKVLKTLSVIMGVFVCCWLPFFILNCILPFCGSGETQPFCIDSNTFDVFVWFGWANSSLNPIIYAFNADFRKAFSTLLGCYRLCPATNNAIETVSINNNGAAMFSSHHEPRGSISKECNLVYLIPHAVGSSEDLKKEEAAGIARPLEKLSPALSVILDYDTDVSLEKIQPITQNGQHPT
row,SMILES,Potency
1,COc1ccccc1N1CCN(CCCCN2C(=O)c3ccccc3C2=O)CC1,inactive
2,COc1ccccc1N1CCN(CCCNc2c(C)c(=O)n(C)c(=O)n2C)CC1,inactive
3,CC1CCN(CC[C@H]2CCCN2S(=O)(=O)c2cccc(O)c2)CC1,inactive
4,C=CC1(C)CC(=O)C2(O)C(C)(O1)C(OC(C)=O)C(O)C1C(C)(C)CCC(O)C12C (stereo not given),inactive
5,CCCn1c(=O)c2[nH]c(-c3ccc(S(=O)(=O)O)cc3)nc2n(CCC)c1=O,inactive
6,CCCCC[C@H](CC(=O)NO)C(=O)N[C@H](C(=O)N1CCC[C@H]1CO)C(C)C,inactive
7,CCCN(CCc1ccccc1)C1CCc2c(O)cccc2C1 (stereo not given),inactive
8,COc1cc(CNC(=O)CCCCCCC(C)C)ccc1O,inactive
9,c1ccc2c(c1)CCC[C@H]2Nc1nc2ccccc2[nH]1,inactive
10,Cn1c(=O)c2[nH]c(C3CCCC3)nc2n(C)c1=O,inactive
11,C=C1C(=O)O[C@@H]2[C@H]3O[C@]3(C)CCC=C(C)CC[C@@H]12,inactive
12,O=c1oc(Cl)c(Cl)c2ccccc12,inactive
13,CCCn1c(=O)c(C)cn2nc(N)nc12,inactive
14,CNC(=O)c1cc2c(cn1)[nH]c1ccccc12,inactive
15,O=c1[nH]c2ccccc2c2ccccc12,inactive
16,CCCCCCC(=O)OC1CC(C)(C)NC(C)(C)C1,inactive
17,C=C1C[C@@]23CC[C@H]4[C@@](C)(CCC[C@@]4(C)C(=O)O)[C@@H]2CC[C@]1(O)C3,inactive
18,O=C(O)c1ccccc1Nc1cccc(OCc2ccc3ccccc3n2)c1,inactive
19,N[C@@H](CCC(=O)N[C@H](CSN=O)C(=O)NCC(=O)O)C(=O)O,inactive
20,N[C@@H](CCCC(=O)O)C(=O)O,inactive

row,SMILES,Potency
1,CC(=O)[C@H]1CCC2C3CC=C4C[C@@H](OS(=O)(=O)O)CC[C@]4(C)C3CC[C@@]21C (stereo not given in full),inactive
2,O=C(O)/C=C/c1ccc(O)c(O)c1,inactive
3,N=C(N)c1ccc(N)cc1,inactive
4,Cc1nc(N=Nc2cc(S(=O)(=O)O)c3cc([N+](=O)[O-])cc(S(=O)(=O)O)c3c2)c(COP(=O)(O)O)c(C=O)c1O,inactive
5,NC1(C(=O)O)CCc2cc(C(=O)O)ccc21 (stereo not given),inactive
6,CNc1cc(NS(=O)(=O)c2ccc(N)cc2)nc(NC)n1,inactive
7,CC1C(=O)N(C)C(=O)c2nc[nH]c21 (stereo not given),inactive
8,COc1ccccc1N1CCN(CCN(C(=O)c2ccc(F)cc2)c2ccccn2)CC1,inactive
9,Cn1c(=O)[nH]c2ncn(C)c2c1=O,inactive
10,COc1cc2c(CCNC(C)=O)c[nH]c2cc1O,inactive
11,CCC(=O)N1CCN(C(=O)c2ccccc2)CC1,inactive
12,CCCCCCCCCCCCCCCCCCOC[C@H](COP(=O)([O-])OCC[N+](C)(C)C)OC,inactive
13,CC1CCN=C(N)S1 (stereo not given),inactive
14,C/C(=C\c1ccc(C(=O)O)cc1)c1ccc2c(c1)C(C)(C)CCC2(C)C,inactive
15,Oc1ccc(Cn2cc[nH]c2=S)cc1,inactive
16,N=C(N)c1ccc(OCCCCCOc2ccc(C(=N)N)cc2)cc1 (tested in a mixture with another compound),inactive
17,COc1ccc(NC(=O)c2ccc(-c3ccc(-c4noc(C)n4)cc3C)cc2)cc1N1CCN(C)CC1,inactive
18,NC(N)=NC(N)=Nc1ccccc1,inactive
19,C[C@H]1CC2C3CCC4=CC(=O)C=C[C@]4(C)[C@@]3(Cl)[C@@H](O)C[C@]2(C)[C@@]1(O)C(=O)CO (stereo not given in full),inactive
20,C=CCn1c(=O)c2c(nc(-c3ccc(S(=O)(=O)O)cc3)n2C)n(C)c1=O,inactive
